Source: PubChem BioAssay (NCI)
Compounds without any hit were thinned out: in the full panel of roughly 79,000, 15% have a hit. Unmarked numbers belong to inactive results. Active and inactive are the calls of the source. Cut-off read from the data, not from the text of the source: active = growth inhibition above about 70%; inactive = the rest.

Key:
[1] = NCI Yeast Anticancer Drug Screen. Data for the rad50 strain (AID 155);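 note: 0% = growth of vehicle-only cultures of the same strain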; settings: S. cerevisiae rad50 strain growth inhibition; at 50.0 µM; stronger effect = higher value
Procedure, shortened: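 A DNA repair-deficient yeast mutant serves as the test organism; compound-induced growth inhibition is calculated against vehicle-treated cells.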

[2] = NCI Yeast Anticancer Drug Screen. Data for the mec2-1 strain (AID 157); settings: S. cerevisiae mec2-1 strain, at 50.0 µM, stronger effect = higher value
Procedure, shortened: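 Using mec2-1 yeast: add compound, measure growth, express inhibition versus vehicle-treated cultures.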

[3] = NCI Yeast Anticancer Drug Screen. Data for the sgs1 mgt1 strain (AID 161);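 note: 0% = growth of cultures given vehicle only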; settings: S. cerevisiae sgs1 mgt1 strain, at 50.0 µM, stronger effect = higher value
Procedure, shortened: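 Compounds are added to genetically altered yeast, and growth is compared with cultures given vehicle alone to give percent inhibition.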

[4] = NCI Yeast Anticancer Drug Screen. Data for the cln2 rad14 strain (AID 165);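 note: 0% = growth equal to vehicle treated cultures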; settings: S. cerevisiae cln2 rad14 strain, at 50.0 µM, stronger effect = higher value
Procedure, shortened: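 Yeast strain cln2 rad14, bearing defects in cell cycle control and DNA repair, serves as the test system; values reflect growth inhibition compared with vehicle.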

[5] = NCI Yeast Anticancer Drug Screen. Data for the bub3 strain (AID 167); settings: S. cerevisiae bub3 mutant strain, at 50.0 µM, stronger effect = higher value
Procedure, shortened: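 Inhibition values come from growth of compound-treated mutant yeast normalised to vehicle-treated controls.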

[6] = NCI Yeast Anticancer Drug Screen. Data for the mlh1 rad18 strain (AID 175); settings: S. cerevisiae mlh1 rad18 strain growth inhibition; at 50.0 µM; stronger effect = higher value
Procedure, shortened: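 Steps: expose repair-defective yeast to compound; measure growth; express inhibition against vehicle-treated controls.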

Compound | growth inhibition [1] | growth inhibition [2] | growth inhibition [3] | growth inhibition [4] | growth inhibition [5] | growth inhibition [6]
Cc1csc2c1-n1cccc1C2=O | 5.5% | 1% | -17.8% | 12.2% | -19.4% | 24.3%
CC(C)(C)OC(=O)N1CCCC1C(=O)NCCNc1ccc(NCCNC(=O)C2CCCN2C(=O)OC(C)(C)C)c2c1C(=O)c1ccccc1C2=O (stereo unspecified) | 13.8% | 13.4% | 21.4% | 52.4% | 2.35% | -25%
CN=CN(C)c1c2ccccc2nc2ccccc12 | 5.6% | -11.3% | -5.05% | 10.7% | 9.75% | -1.25%
COc1cc(C(C)S(=O)(=O)c2ccc(C)cc2)ccc1O (stereo unspecified) | -2.95% | -9.3% | 8.65% | 6.5% | 3.2% | 9.45%
CC(=O)OCc1cccc(O)c1C(=O)CCC=C(C)C | -4.4% | -17.1% | 8.15% | -10.9% | -6.7% | -63.5%
CC(C)CCOCC(O)CNCCN (stereo unspecified) | 12.6% | 2.5% | -14.7% | 5.1% | -1% | 12.3%
O=C1CC2(CCCC2)C(=O)N1c1ccc(O)c(CN2CCCCC2)c1 | 7.6% | -4.3% | -19.6% | 14.7% | 6.35% | 4.95%
COc1cc(C#N)cc(OC)c1OC | 26% | -14.8% | 2.85% | 1.45% | 1.85% | -12.2%
CC1(C(N)=O)CCC1 | 1.8% | -15.4% | -18.4% | -24.1% | 10.2% | -20.9%
COc1c2c(c(OC)c3c(=O)c4ccccc4[nH]c13)OCO2 | 12.6% | -8.85% | 26.9% | -2.25% | 18.2% | 22.9%
CCOC(=O)C(=O)Cc1ccccc1[N+](=O)[O-] | 26.1% | 0.1% | 7.75% | -3.95% | -3.8% | 38%
COc1cc(C2c3cc4c(cc3OC(NNC(N)=O)C2C)OCO4)cc(OC)c1OC (stereo unspecified) | -4.1% | 6.4% | 6.7% | -19.6% | 11.5% | 10.4%
CCN(CC)CCN(C(=O)c1ccc(F)cc1)c1ccccc1N | -13.2% | -34.1% | -23.6% | -11.9% | 3.85% | -23.6%
CCOC(=S)SCC(=O)c1ccc(Br)cc1 | 67% | 70.5% (active) | 66.8% | -7.5% | 55.2% | 83.5% (active)
Cc1ncc([N+](=O)[O-])n1CCCl | -1.8% | 12.2% | 3.35% | -27.2% | -0.15% | -4.35%
COc1cc(CNCCO)cc(OC)c1 | 22.2% | 8.8% | -1.35% | -15.1% | 19.6% | 13%
CC(O)C12OC1CC1C3CC4OC45CC(O)CCC5(C)C3CCC12C (stereo unspecified) | 36.5% | 20.6% | 38.7% | 31.1% | 36.9% | 9.1%
CCOC(=O)C(CC(Nc1ccccc1)(c1ccccc1)c1ccccc1)c1ccccc1 (stereo unspecified) | 21.9% | -8.3% | 4.65% | -35.5% | -3.45% | -0.65%
COc1cc2c(c3c1c(=O)c1ccccc1n3C)C=CC(C)(C)O2 | 10.9% | -13.9% | 22.7% | 11.2% | 4.75% | 9.9%
COc1ccc(Nc2nc(NNC(=O)Cc3ccccc3)nc(NNC(=O)c3ccncc3)n2)cc1 | 8.5% | 20.1% | 30.1% | 19.2% | 27.2% | 30.4%
Cc1c(COC(=O)NC(C)C)c(COC(=O)NC(C)C)c2n1CS(=O)(=O)C2 | -16.2% | 6.55% | -3.2% | 7.3% | -5.7% | 6.35%

Compound | growth inhibition [1] | growth inhibition [2] | growth inhibition [3] | growth inhibition [4] | growth inhibition [5] | growth inhibition [6]
CCCC12C=C(OC)C(=O)C=C1OC(c1cc(OC)c(OC)c(OC)c1)C2C (stereo unspecified) | -14.8% | -23.4% | -18.8% | -4.45% | -6.8% | -13.4%
CN(C)Cc1ccccc1C(=C(c1ccccc1)c1ccccc1)c1ccccc1 | -15.1% | -4.65% | -8% | -23.6% | -0.8% | -10.9%
Nc1ncnc2c1ncn2C1C=COC(CO)C1O (stereo unspecified) | 4.95% | 1.05% | -6.5% | 2.5% | -28.5% | 20.4%
O=C1CSC(=O)N1 | -24.3% | -14.4% | -0.2% | -32.8% | -38% | -41.5%
Cc1ccc([Si](C)(C)c2ccccc2)cc1 | -2.4% | 13.6% | -2.65% | 7.7% | 9.7% | 4.9%
CCCCCCCC(=O)OCC(=O)c1ccc(-c2ccccc2)cc1 | -24.8% | -1.6% | 2.85% | -28.6% | 11.5% | 3.1%
CC(=S)N=Cc1c(N)[nH]n(-c2ccccc2)c1=O | -40.5% | -12.8% | -24.6% | -0.3% | -20.1% | -24.5%
N=C(N)SCC(=O)c1ccc([N+](=O)[O-])cc1 | -6.65% | 4.95% | 1.35% | -0.4% | 3.85% | 5.8%
C=CCSc1ccc(Cl)cc1[N+](=O)[O-] | 18.8% | -3.4% | 6.05% | -8.45% | 4% | 0.3%
Cc1c(O)ccc2c(O)c(NC(=O)c3ccc4c(c3)CCC(C)(C)O4)c(=O)oc12 | 4.95% | -22.9% | 7.95% | -95.5% | -21.5% | 21.1%
COc1cc2c(cc1OC)C(=O)/C(=C/c1ccc([N+](=O)[O-])cc1)CC2 | -50.2% | -56.5% | -11.9% | -38.2% | -28% | -33.9%
CC(C)CCCC(C)C1CCC2C3CC=C4CC(OC(=O)C56C=CC(=O)C5C5C=CC6CC5)CCC4(C)C3CCC12C (stereo unspecified) | 11.4% | 21.6% | -1.2% | 2.25% | 1.65% | 20.9%
Cc1cc(O)c(C=NC(=S)c2ccccc2)c(=O)o1 | -14.1% | -32% | 10.2% | 5.3% | 4.55% | -40.4%
COc1ccc(NC(=S)Nc2ccccc2)cc1 | 4.8% | -36.8% | -22.6% | -46.9% | -21.8% | -8.4%
O=C1CCNC/C1=C\c1ccccc1 | 6.25% | -14.3% | 8.9% | 13.4% | -19.2% | 6.55%
O=[N+]([O-])c1ccc(/C(=C/c2ccc(Cl)cc2Cl)S(=O)(=O)C(Cl)Cl)o1 | 98.3% (active) | 98.8% (active) | 99.1% (active) | 99.1% (active) | 98.2% (active) | 98% (active)
CSc1nc2ncnc(NCc3ccc(Cl)cc3)c2[nH]1 | -11% | -4.35% | -4.1% | -43.3% | -7.45% | -35.7%
COc1ccc(CNc2cnc3cc(N)ccc3n2)cc1OC | -12.3% | -34.5% | -37.5% | 3.15% | -19.3% | -16.4%
Cc1cc(C)c2nc(N)sc2c1 | 24.3% | 9.35% | -5.8% | -4.45% | 12.4% | 30.1%
CC1(C)C2CCC1C(=O)C(C=O)C2 (stereo unspecified) | -10.3% | 16.1% | -22.1% | 32.5% | -40.2% | -41.8%
